These results are taken from PubChem BioAssay (Tox21).

Assay [1] is described as follows: Human pregnane X receptor (PXR) small molecule agonists, qHTS cell viability counter screen (AID 1346977). Note: nearly all actives have a fitted effect of over 50% in size. Note: potency is the fitted concentration of half-maximal effect. In short, it runs like this:
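Cytotoxicity counter screen run in the same wells as the PXR luciferase assay, using PXR-Luc HepG2 cells in charcoal-stripped serum medium. Viability: CellTiter-Fluor fluorescence after 24hr compound treatment.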

Assay [2] can be described thus: Caspase-3/7 induction in HepG2 cells by small molecules, qHTS assay (AID 1346978). Note: nearly all actives have a fitted effect of over 15% in size. In short, it runs like this:
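Caspase-3/7 induction was measured by Caspase-Glo 3/7 luminescence (30 min, room temperature) after a 17 hr compound exposure of wild-type HepG2 cells seeded at 2,000 per well and pre-incubated 5 hr.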

A short description of assay [3]: Caspase-3/7 induction in CHO-K1 cells by small molecules, qHTS cell viability counter screen (AID 1346979). Note: nearly all actives have a fitted effect of over 35% in size. Note: potency is the fitted concentration of half-maximal effect. In short, it runs like this: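 Cytotoxicity counter screen run in parallel with the caspase-3/7 assay: CHO-K1 cells, 16hr compound treatment at 37C, then CellTiter-Fluor for 1hr before fluorescence reading.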
Assay [4] in a line: Caspase-3/7 induction in HepG2 cells by small molecules, qHTS cell viability counter screen (AID 1346981). Note: nearly all actives have a fitted effect of over 30% in size. Note: potency is the fitted concentration of half-maximal effect. The gist of the method:
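In this quantitative HTS counter screen, compounds delivered in DMSO were left on unmodified HepG2 cells for 16 hr at 37 C. Viability was then determined fluorometrically with CellTiter-Fluor, in parallel with caspase-3/7 induction in the same wells.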

For assay [5], the target named is Nuclear receptor subfamily 1 group I member 2 (Homo sapiens) (UniProt O75469). The assay can be described thus: Human pregnane X receptor (PXR) small molecule agonists, qHTS assay (AID 1346982). Note: nearly all actives have a fitted effect of over 35% in size. Note: potency is the fitted concentration of half-maximal effect. The gist of the method: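 Reporter HepG2 cells expressing PXR-Luc are cultured in charcoal-stripped FBS (5%), treated with compounds for 24 hr at 37 C, and assayed by ONE-Glo luminescence after 30 min at room temperature.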
Sequence of Nuclear receptor subfamily 1 group I member 2 (Homo sapiens) (O75469 whole entry, looked up): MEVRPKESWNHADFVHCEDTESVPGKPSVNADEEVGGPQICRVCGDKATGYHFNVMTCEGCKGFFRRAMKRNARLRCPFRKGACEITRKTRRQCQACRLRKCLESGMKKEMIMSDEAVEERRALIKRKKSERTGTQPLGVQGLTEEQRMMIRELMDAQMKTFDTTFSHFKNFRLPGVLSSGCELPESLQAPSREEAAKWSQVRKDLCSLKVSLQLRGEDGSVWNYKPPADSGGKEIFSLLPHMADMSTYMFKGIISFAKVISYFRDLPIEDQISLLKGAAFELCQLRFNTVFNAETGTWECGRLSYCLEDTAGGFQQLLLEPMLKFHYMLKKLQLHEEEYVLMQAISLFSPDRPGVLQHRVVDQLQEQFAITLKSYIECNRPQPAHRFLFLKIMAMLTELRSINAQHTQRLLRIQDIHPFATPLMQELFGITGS

Assay [6] concerns the target Acetylcholinesterase (Homo sapiens) (UniProt P22303). The assay can be described thus: Acetylcholinesterase (AChE) small molecule antagonists: colormetric cell-based qHTS assay (AID 1347395; calls by dose curve; note: nearly all actives have a fitted effect of over 30% in size). The gist of the method: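 Cells (SH-SY5Y, 2,000 per well) are seeded and left overnight at 37 C. Compound is added for 30 min, then DTNB and acetylthiocholine for a further 90 min at 37 C before absorbance-based thiocholine detection.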

For assay [7] the target is unchanged. The assay can be described thus: Acetylcholinesterase (AChE) small molecule antagonists: enzyme-based qHTS assay (AID 1347397; calls by dose curve; note: nearly all actives have a fitted effect of over 55% in size). To be noted: Potency: AChE enzyme activity inhibition. The gist of the method:
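First, recombinant human AChE (50 mU/mL as dispensed) received test compound or DMSO. Second, plates stood 30 min at room temperature. Third, DTNB and acetylthiocholine were added, followed by 10 min at room temperature and colorimetric detection.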

Assay [8] has the same target. The assay can be described thus: Acetylcholinesterase (AChE) small molecule antagonists: fluorescence cell-based qHTS assay (AID 1347398; calls by dose curve; note: nearly all actives have a fitted effect of over 50% in size). Particulars: Potency: AChE activity. In short, it runs like this:
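Homogeneous quantitative HTS format. SH-SY5Y cells seeded at 2,000 per well settle overnight at 37 C. Compound pretreatment runs 30 min (37 C, 5% CO2); substrate/probe mix then reacts 40 min at RT before reading 490/520 nm.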

The target is the same in assay [9]. The assay can be described thus: Acetylcholinesterase (AChE) small molecule antagonists: enzyme-based qHTS assay with human liver microsomes (AID 1347399; calls by dose curve; note: nearly all actives have a fitted effect of over 60% in size). Particulars: Potency: qHTS inhibition. In short, it runs like this:
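Recombinant human AChE (50 mU/mL in the enzyme mix) and human liver microsomes (0.25 mg/mL final) were preincubated with compound and NADPH (0.25 mg/mL final) for 30 min at 37 C. Acetylthiocholine/DTNB was then added; thiocholine was read colorimetrically after 10 min at room temperature.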

For assay [10], the target named is Cytochrome P450 2D6 (Homo sapiens) (UniProt P10635). The assay can be described thus: Cytochrome P450 Family 2 Subfamily D Member 6 (CYP2D6) small molecule antagonists: luciferase reporter qHTS assay (AID 1671196). Note: nearly all actives have a fitted effect of over 50% in size. Note: potency is the fitted concentration of half-maximal effect. The gist of the method: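 Test chemicals meet CYP2D6 plus proluciferin substrate (10 min, RT); NADPH regenerating solution then drives turnover for 1 h. Detection reagent halts the reaction; luminescence measured after 20 min.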
Sequence of Cytochrome P450 2D6 (Homo sapiens) (P10635 whole entry, looked up): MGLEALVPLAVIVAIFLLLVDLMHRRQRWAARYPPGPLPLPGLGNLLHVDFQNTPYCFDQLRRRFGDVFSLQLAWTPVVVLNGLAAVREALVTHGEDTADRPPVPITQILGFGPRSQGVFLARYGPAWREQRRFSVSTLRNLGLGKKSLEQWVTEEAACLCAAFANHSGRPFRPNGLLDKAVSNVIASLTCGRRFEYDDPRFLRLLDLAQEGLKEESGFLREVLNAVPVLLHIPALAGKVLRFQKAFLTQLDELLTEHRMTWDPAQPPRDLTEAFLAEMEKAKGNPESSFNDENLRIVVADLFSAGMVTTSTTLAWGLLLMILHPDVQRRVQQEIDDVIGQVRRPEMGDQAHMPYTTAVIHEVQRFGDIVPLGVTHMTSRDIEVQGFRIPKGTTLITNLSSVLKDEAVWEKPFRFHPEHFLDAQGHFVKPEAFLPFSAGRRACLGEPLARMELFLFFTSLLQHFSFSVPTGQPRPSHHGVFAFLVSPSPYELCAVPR

Assay [11] deals with Cytochrome P450 2C19 (Homo sapiens) (UniProt P33261). The assay can be described thus: Cytochrome P450 Family 2 Subfamily C Member 19 (CYP2C19) small molecule antagonists: luciferase reporter qHTS assay (AID 1671197). Note: nearly all actives have a fitted effect of over 65% in size. Note: potency is the fitted concentration of half-maximal effect. In short, it runs like this: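 Relative luminescence units recorded 20 min after the detection reagent stopped a 1 h, 37C CYP2C19 reaction on proluciferin substrate, which was started by NADPH regeneration following 10 min room-temperature compound preincubation; ketoconazole positive control.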
Sequence of Cytochrome P450 2C19 (Homo sapiens) (P33261 whole entry, looked up): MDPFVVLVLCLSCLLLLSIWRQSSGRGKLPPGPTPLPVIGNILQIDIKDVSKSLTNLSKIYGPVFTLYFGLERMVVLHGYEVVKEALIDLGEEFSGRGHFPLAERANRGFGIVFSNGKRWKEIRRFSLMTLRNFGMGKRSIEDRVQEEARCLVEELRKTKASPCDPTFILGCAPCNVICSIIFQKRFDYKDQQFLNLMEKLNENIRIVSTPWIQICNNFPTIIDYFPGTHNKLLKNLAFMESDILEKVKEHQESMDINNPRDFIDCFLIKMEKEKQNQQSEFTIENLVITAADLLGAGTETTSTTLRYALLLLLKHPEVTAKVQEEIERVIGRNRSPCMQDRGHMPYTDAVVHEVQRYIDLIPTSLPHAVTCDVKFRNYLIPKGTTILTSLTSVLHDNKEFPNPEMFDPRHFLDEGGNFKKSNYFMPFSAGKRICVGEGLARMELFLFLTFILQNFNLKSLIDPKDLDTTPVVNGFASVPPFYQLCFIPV

Assay [12] in a line: Caspase-3/7 induction in CHO-K1 cells by small molecules, qHTS assay (AID 1346980). Note: nearly all actives have a fitted effect of over 15% in size. The gist of the method: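 Luminescent Caspase-Glo 3/7 read (30min, room temperature) quantified apoptosis induction. Cells were wild-type CHO-K1, treated with compound for 17hr at 37 C and 5% CO2.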
In assay [13] the target is Voltage-gated inwardly rectifying potassium channel KCNH2 (Homo sapiens) (UniProt Q12809). The assay can be described thus: Human Ether-a-go-go-Related Gene (hERG) channel small molecule antagonists: fluorescence cell-based qHTS assay (AID 1671200).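 Note: hERG-expressing U2OS cells given a thallium stimulus after FluxOR II dye loading; series mostly up to about 77 µM; nearly all actives have a fitted effect of over 50% in size.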 The gist of the method:
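Fluorescence at 540 nm emission (480 nm excitation) was recorded kinetically for 2 min at 1-second intervals once the thallium-containing stimulus reached cells previously loaded with FluxOR II dye.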

The target in assay [14] is Cytochrome P450 3A4 (Homo sapiens) (UniProt P08684). The assay can be described thus: Cytochrome P450 Family 3 Subfamily A Member 4 (CYP3A4) small molecule antagonists: luciferase reporter qHTS assay (AID 1671201). Note: nearly all actives have a fitted effect of over 50% in size. Note: potency is the fitted concentration of half-maximal effect. In short, it runs like this:
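qHTS, 1536-well. CYP3A4 + proluciferin substrate, cpd 10 min RT → NADPH regen 1 h RT → detection reagent 20 min → luminescence (RLU). Ketoconazole positive control.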

Assay [15] deals with Cytochrome P450 2C9 (Homo sapiens) (UniProt P11712). The assay can be described thus: Cytochrome P450 Family 2 Subfamily C Member 9 (CYP2C9) small molecule antagonists: luciferase reporter qHTS assay (AID 1671198). Note: nearly all actives have a fitted effect of over 50% in size. Note: potency is the fitted concentration of half-maximal effect. In short, it runs like this:
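Enzyme-substrate mix preincubated with compound 10 min at room temperature; reaction started with NADPH regeneration solution, 1 h 37C. Luminescent luciferin product read after 20 min detection reagent.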

The target of assay [16] is Cytochrome P450 1A2 (Homo sapiens) (UniProt P05177). The assay can be described thus: Cytochrome P450 Family 1 Subfamily A Member 2 (CYP1A2) small molecule antagonists: luciferase reporter qHTS assay (AID 1671199). Note: nearly all actives have a fitted effect of over 50% in size. Note: potency is the fitted concentration of half-maximal effect. In short, it runs like this:
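Steps: enzyme-substrate mix dispensed; test compounds and furafylline control pinned in; 10 min room temperature; NADPH regeneration solution added, 1 h; reaction stopped with luciferin detection reagent; luminescence read after 20 min.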

Values without a mark were called inactive. Records with an inconclusive call do not appear. Active and inactive are the calls of the source. Unless noted, calls come from the whole dose curve; as a rule, active = well fitted curve in the direction sought with a large enough effect in the repeat runs; inconclusive = weak or mixed curves; inactive = no such curve, though single readings can be large; an effect the other way counts as inactive or inconclusive.

Sequence of Cytochrome P450 3A4 (Homo sapiens) (P08684 whole entry, looked up): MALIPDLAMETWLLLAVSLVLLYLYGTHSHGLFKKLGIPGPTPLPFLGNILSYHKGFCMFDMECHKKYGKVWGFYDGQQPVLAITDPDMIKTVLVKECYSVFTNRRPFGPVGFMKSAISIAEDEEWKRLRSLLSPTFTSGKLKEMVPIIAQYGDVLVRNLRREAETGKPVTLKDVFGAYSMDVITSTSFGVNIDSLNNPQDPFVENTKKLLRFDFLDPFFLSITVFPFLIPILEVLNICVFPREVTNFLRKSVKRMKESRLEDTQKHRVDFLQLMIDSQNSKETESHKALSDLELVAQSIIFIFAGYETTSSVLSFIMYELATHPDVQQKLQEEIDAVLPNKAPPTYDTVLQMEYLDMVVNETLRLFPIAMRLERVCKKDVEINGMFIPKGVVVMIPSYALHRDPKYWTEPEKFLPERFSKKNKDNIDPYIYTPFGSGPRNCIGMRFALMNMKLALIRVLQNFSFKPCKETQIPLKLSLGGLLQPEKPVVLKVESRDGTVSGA
Sequence of Cytochrome P450 2C9 (Homo sapiens) (P11712 whole entry, looked up): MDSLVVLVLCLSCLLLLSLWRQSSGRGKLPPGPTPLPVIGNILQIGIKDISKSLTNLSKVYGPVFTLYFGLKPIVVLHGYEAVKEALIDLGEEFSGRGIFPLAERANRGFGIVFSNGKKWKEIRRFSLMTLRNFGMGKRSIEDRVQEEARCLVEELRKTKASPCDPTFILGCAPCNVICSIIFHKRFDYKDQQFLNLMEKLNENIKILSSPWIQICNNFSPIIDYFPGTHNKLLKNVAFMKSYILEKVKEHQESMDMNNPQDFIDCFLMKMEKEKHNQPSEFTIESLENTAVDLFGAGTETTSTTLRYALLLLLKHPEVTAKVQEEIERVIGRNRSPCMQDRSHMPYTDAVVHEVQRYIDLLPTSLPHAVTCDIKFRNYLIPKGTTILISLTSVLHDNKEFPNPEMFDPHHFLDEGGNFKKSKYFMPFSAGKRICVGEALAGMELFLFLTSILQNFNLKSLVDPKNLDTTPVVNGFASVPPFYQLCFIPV
Sequence of Voltage-gated inwardly rectifying potassium channel KCNH2 (Homo sapiens) (Q12809 whole entry, looked up): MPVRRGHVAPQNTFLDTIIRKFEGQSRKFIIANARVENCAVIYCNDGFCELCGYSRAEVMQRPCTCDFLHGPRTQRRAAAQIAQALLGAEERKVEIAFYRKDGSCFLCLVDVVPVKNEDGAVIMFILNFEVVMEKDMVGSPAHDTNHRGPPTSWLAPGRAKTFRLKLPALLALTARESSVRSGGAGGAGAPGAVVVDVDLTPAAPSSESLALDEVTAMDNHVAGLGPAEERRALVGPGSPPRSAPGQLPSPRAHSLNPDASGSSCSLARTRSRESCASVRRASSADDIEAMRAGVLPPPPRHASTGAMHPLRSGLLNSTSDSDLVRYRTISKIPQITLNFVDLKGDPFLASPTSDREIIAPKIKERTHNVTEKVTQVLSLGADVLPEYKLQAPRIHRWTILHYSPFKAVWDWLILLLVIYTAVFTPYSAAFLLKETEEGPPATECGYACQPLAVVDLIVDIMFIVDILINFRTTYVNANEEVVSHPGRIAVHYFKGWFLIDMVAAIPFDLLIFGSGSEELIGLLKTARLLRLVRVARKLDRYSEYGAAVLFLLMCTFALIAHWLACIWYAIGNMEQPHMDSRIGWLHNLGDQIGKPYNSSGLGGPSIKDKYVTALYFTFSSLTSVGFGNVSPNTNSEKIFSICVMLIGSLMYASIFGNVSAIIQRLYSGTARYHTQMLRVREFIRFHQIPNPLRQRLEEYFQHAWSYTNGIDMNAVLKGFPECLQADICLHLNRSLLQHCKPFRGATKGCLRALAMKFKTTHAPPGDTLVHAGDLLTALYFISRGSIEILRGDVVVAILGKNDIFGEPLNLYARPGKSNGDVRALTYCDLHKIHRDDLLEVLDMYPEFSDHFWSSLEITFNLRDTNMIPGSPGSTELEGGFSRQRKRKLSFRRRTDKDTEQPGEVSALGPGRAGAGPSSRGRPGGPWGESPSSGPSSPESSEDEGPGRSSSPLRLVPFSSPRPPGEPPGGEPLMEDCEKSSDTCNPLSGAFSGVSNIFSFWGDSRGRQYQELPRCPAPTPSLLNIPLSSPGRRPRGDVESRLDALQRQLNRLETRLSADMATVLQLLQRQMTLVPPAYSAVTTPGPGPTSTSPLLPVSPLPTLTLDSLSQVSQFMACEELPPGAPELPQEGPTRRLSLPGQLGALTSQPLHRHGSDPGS
Sequence of Cytochrome P450 1A2 (Homo sapiens) (P05177 whole entry, looked up): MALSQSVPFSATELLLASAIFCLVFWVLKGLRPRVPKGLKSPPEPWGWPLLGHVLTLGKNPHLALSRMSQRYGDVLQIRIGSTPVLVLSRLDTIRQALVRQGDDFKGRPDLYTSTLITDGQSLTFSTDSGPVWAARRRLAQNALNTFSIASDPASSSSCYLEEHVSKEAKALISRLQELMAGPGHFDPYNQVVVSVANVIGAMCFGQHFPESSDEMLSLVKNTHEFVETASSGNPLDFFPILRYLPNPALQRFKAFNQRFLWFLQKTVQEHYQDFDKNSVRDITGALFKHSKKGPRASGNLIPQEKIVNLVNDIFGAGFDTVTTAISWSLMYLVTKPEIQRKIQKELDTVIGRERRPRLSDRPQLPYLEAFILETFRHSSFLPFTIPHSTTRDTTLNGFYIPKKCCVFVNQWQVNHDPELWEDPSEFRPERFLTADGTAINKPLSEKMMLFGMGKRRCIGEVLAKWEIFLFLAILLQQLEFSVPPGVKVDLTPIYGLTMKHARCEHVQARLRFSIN
Sequence of Acetylcholinesterase (Homo sapiens) (P22303 whole entry, looked up): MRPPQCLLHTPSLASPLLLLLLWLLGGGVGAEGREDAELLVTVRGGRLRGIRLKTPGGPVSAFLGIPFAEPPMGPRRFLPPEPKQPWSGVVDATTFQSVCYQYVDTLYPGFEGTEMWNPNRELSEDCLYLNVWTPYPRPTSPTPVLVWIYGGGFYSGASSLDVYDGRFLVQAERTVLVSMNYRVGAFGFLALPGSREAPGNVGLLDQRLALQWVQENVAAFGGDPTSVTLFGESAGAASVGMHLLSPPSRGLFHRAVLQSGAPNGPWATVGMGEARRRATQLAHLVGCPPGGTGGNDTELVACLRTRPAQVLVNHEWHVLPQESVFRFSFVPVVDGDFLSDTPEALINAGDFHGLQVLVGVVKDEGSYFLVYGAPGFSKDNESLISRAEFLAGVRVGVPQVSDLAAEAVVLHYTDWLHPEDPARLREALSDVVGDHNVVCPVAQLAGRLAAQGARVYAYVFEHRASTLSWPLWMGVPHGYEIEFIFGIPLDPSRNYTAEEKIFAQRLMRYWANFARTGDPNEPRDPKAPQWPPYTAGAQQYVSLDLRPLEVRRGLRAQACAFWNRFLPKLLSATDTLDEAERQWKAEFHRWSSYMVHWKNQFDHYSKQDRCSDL

On to `O=c1[nH]c2cc(Cl)ccc2n1C1CCNCC1`, for which the Potency result in assay [1], in assay [2], in [3], in assay [4], in assay [5] and in [6] was “inactive” in each case. For the same molecule, the Potency entry in assay [7], in [8], in [9] and in [11] was “inactive” in each case. The Potency in assay [10] was 15.5 µM (active).

`CCOC(=O)Cc1ccccc1`: the Potency result in [1], in assay [2], in assay [3], in assay [12], in [5] and in assay [6] was “inactive” each time. Also, the Potency result in assay [7], in assay [8], in assay [9], in assay [10], in assay [11] and in assay [13] was “inactive” throughout. Also, in assay [14], the Potency result was “inactive”.

As for `CCCCc1ccccc1`, the Potency result in [1], in assay [2], in assay [3], in assay [4], in assay [5] and in [6] was “inactive” in each case. Also, the Potency result in [7], in assay [8], in assay [9], in assay [10], in [11] and in assay [15] was “inactive” throughout. The Potency entry in assay [16] and in [14] was “inactive” in each case.

`ClSC(Cl)(Cl)Cl`: the Potency entry in assay [1], in assay [2], in assay [3], in assay [4], in [5] and in assay [6] was “inactive” throughout. The Potency result in assay [7], in [8], in assay [9], in assay [11], in assay [13] and in assay [14] was “inactive” throughout. The figures for the Potency in assay [10] and in [15] were 10.1 µM (active) and 31.8 µM (active), respectively.

For the molecule `c1ccc2nc(N3CCNCC3)ccc2c1`, the Potency result in assay [1], in assay [2], in assay [3], in [12], in assay [5] and in assay [7] was “inactive” in each case. In addition, the Potency result in assay [8], in [9], in assay [10], in assay [11], in assay [15] and in assay [13] was “inactive” each time. Besides, the Potency in [16] was 1.23 µM (active).

With `O=[N+]([O-])c1cc(C(F)(F)F)c(Cl)c([N+](=O)[O-])c1Nc1ncc(C(F)(F)F)cc1Cl`, the Potency in [1] was 17.2 µM (active); in [3], 5.45 µM (active); in assay [4], 54.5 µM (active); in assay [5] it was 8.63 µM (active); in assay [11], 12.6 µM (active); in [15], 0.564 µM (active). The Potency in [16] was 35.6 µM (active); in [14] it was 20 µM (active). Besides, the Potency result in [2], in [6], in [7], in assay [8] and in [9] was “inactive” in each case.

Consider `O.O.O.O=C([O-])[C@H]([O-])[C@@H]([O-])C(=O)[O-].O=C([O-])[C@H]([O-])[C@@H]([O-])C(=O)[O-].[K+].[K+].[Sb+3].[Sb+3]`, for which the Potency entry in assay [1], in [2], in assay [12], in assay [7], in [8] and in assay [13] was “inactive” throughout. In assay [3], the Potency is 17.3 µM (active).
